± gives the standard deviation of the averaged measurements. In all, about 33,000 sequences were measured (“E-score (dimensionless, -0.5 to 0.5)”: median about -0.049, highest 2% from about 0.37 on). Shown is part of a subset that was picked to be rich in the highest values.
Test system: T1, PmTbr T-box DNA-binding domain (GST fusion)
T1 sequence: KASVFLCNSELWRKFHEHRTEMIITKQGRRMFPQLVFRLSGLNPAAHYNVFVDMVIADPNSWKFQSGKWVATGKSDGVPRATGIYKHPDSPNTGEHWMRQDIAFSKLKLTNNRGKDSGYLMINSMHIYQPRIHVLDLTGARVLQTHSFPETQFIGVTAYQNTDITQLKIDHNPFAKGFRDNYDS
Assay: PBM E-score of 8-mer (E-score (dimensionless, -0.5 to 0.5)); Tbr is Tbrain of the sea star Patiria miniata (Pm) or the sea urchin Strongylocentrotus purpuratus (Sp); higher = stronger binding preference
Conditions: the construct has about 5 more residues each side
How it was run: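 Universal Agilent oligonucleotide arrays, made double-stranded by primer extension, were incubated with 200 nM GST-fused Tbr T-box DNA-binding domain in PBS (pH 7.5). The protein was expressed in BL21 E. coli at 20 °C and purified by glutathione affinity chromatography. After scanning and quantification, the Universal PBM Analysis Suite assigned an enrichment E-score to each ungapped 8-mer, averaged over duplicate arrays.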

Row | Sequence | PBM E-score of 8-mer
1 | TGCCATAA | 0.0817 ± 0.098
2 | TGCGCTAA | 0.247 ± 0.036
3 | GGCTAACA | 0.179 ± 0.019
4 | TTAAGAAA | -0.165 ± 0.066
5 | GTACCTAC | -0.272 ± 0.061
6 | AATCGCGA | 0.3771 ± 0.0028
7 | GGGTGTTA | 0.4737 ± 0.00077
8 | ATTCTCAC | 0.435 ± 0.017
9 | ACGCAATC | -0.12 ± 0.013
10 | ATGTTACA | 0.0933 ± 0.047
11 | AGTGTTAG | 0.407 ± 0.014
12 | CTAGGTCC | -0.13 ± 0.071
13 | AACTCAAC | -0.0361 ± 0.029
14 | CAATATCG | 0.06478 ± 0.00031
15 | AACCTCCC | -0.0756 ± 0.12
16 | GACCTTAC | -0.313 ± 0.028
17 | GACACACC | 0.287 ± 0.073
18 | ACATATGA | 0.0313 ± 0.063
19 | CCTAGAGG | -0.0482 ± 0.018
20 | GCGGCAGC | 0.0309 ± 0.0077
21 | ACCACGCG | 0.1217 ± 0.0011
22 | ACGCGAAA | 0.133 ± 0.039
23 | CACCTCCA | 0.423 ± 0.0067
24 | ACTTCTCC | -0.0311 ± 0.0014
25 | AGTACTCC | -0.28 ± 0.033

Row | Sequence | PBM E-score of 8-mer
26 | ACACCTCA | 0.47047 ± 0.00026
27 | CTTGTCAA | 0.305 ± 0.034
28 | GTCAACAA | 0.293 ± 0.013
29 | AAACACCC | 0.227 ± 0.027
30 | GCTCGCCC | -0.213 ± 0.052
31 | ACATTCGC | 0.267 ± 0.042
32 | GAACCTTA | -0.144 ± 0.042
33 | CAAAGGTC | -0.13 ± 0.039
34 | AGAGTTGA | 0.0684 ± 0.016
35 | AGCAGCAA | -0.118 ± 0.011
36 | ATCAGGTA | -0.0936 ± 0.033
37 | AGAGTGTA | 0.0538 ± 0.058
38 | GGGCCTAA | -0.148 ± 0.024
39 | GACCTGCA | 0.0626 ± 0.036
40 | AAAAGTGA | 0.197 ± 0.059
41 | CGTAGGCC | -0.213 ± 0.033
42 | CGTACTGA | -0.105 ± 0.017
43 | CAAAGGTG | 0.436 ± 0.018
44 | GGGGGTTA | -0.158 ± 0.1
45 | CTCTGAGC | -0.0449 ± 0.047
46 | AACTTGCG | 0.137 ± 0.02
47 | GTCTCACA | 0.392 ± 0.019
48 | GGAACTCC | -0.22 ± 0.083
49 | GGTGTTAC | 0.4752 ± 0.00012
50 | GGCGCGCA | 0.0945 ± 0.0047

Row | Sequence | PBM E-score of 8-mer
51 | ATCACACG | 0.39 ± 0.0083
52 | CTTCGCAA | 0.336 ± 0.028
53 | ATGTCATA | -0.187 ± 0.0068
54 | CCTAGGGA | -0.233 ± 0.015
55 | CCTTATGC | -0.139 ± 0.041
56 | ATGAGGTC | -0.00428 ± 0.033
57 | CGTGACGA | 0.331 ± 0.031
58 | CAGGTGGC | 0.364 ± 0.018
59 | GTTCGCGA | 0.338 ± 0.019
60 | CATCGCGC | 0.262 ± 0.0094
61 | ACCTGTGA | 0.4002 ± 0.002
62 | GGAGGTGA | 0.4036 ± 0.0026
63 | AAAGTCCG | -0.00454 ± 0.029
64 | AGATGCTG | -0.149 ± 0.035
65 | ATACTCCG | -0.00617 ± 0.029
66 | GGTTCGCA | 0.334 ± 0.02
67 | AACGTGTG | 0.3941 ± 0.0015
68 | ATGAGCAC | -0.247 ± 0.061
69 | GTGTTAAC | 0.438 ± 0.017
70 | AAAACCTG | 0.191 ± 0.063
71 | CAGGGATA | -0.326 ± 0.061
72 | ACACTTTA | 0.338 ± 0.029
73 | GAGGAATA | -0.274 ± 0.02
74 | GGACCTAA | -0.0476 ± 0.0062
75 | CAGCGCGA | 0.203 ± 0.029

Row | Sequence | PBM E-score of 8-mer
76 | CCACTGCC | -0.17 ± 0.095
77 | ACTAACAA | 0.214 ± 0.032
78 | CAGCCCTG | -0.294 ± 0.015
79 | CGACGGGA | -0.129 ± 0.036
80 | CAAGTGGG | 0.211 ± 0.016
81 | ATGTGATA | 0.298 ± 0.048
82 | AACCTTCA | -0.149 ± 0.083
83 | AGTGACCA | 0.0489 ± 0.11
84 | GCGGTAAC | -0.0299 ± 0.029
85 | TACCTCAA | -0.132 ± 0.028
86 | AAGGTGTG | 0.4811 ± 0.0016
87 | CTTGCTCA | 0.0359 ± 0.0032
88 | CTAGCCAG | -0.185 ± 0.027
89 | AATCTCTC | -0.0609 ± 0.011
90 | AGTTGTGA | 0.387 ± 0.017
91 | AAACCTTA | -0.0234 ± 0.053
92 | CAGTGACA | 0.338 ± 0.0041
93 | CGGTAAAG | -0.102 ± 0.037
94 | AGGTGAGA | 0.486 ± 0.0024
95 | CGAGGTGC | 0.457 ± 0.01
96 | GTTGACGA | 0.211 ± 0.012
97 | CGCGACAA | 0.336 ± 0.0038
98 | CACCTGCA | 0.4 ± 0.0099
99 | CGCGCGAG | 0.27 ± 0.023
100 | ATCGACAA | 0.222 ± 0.036

Row | Sequence | PBM E-score of 8-mer
101 | AGTGTGAC | 0.467 ± 0.0075
102 | AGACACAT | 0.184 ± 0.0023
103 | GCAGACAA | -0.0224 ± 0.054
104 | ACAGATAC | -0.0952 ± 0.059
105 | GATATCAC | 0.331 ± 0.021
106 | CATAGCAC | 0.306 ± 0.029
107 | ACCTGCGT | 0.112 ± 0.063
108 | GGTGATAA | 0.413 ± 0.018
109 | GTATGCCA | -0.0108 ± 0.032
110 | GCTTTCTA | -0.0965 ± 0.11
111 | CGTGACTC | 0.0879 ± 0.021
112 | TGGCTACA | -0.117 ± 0.0015
113 | AGTGTTTA | 0.258 ± 0.043
114 | ACATTAGG | 0.0856 ± 0.037
115 | ACACTGTG | 0.227 ± 0.0059
116 | GACTGCGC | -0.107 ± 0.044
117 | AGTGCCAA | 0.3809 ± 0.0024
118 | AGGTGGTA | 0.415 ± 0.0043
119 | CTCGACAC | 0.387 ± 0.029
120 | CCCACACA | 0.17 ± 0.0076
121 | TCGAAGCA | -0.141 ± 0.0046
122 | ACAGCGCA | -0.0538 ± 0.03
123 | AGGTGGCG | 0.412 ± 0.023
124 | CGGTGGTA | -0.00583 ± 0.042
125 | AAAGTGAG | 0.219 ± 0.048

Row | Sequence | PBM E-score of 8-mer
126 | AAAAGTGT | 0.413 ± 0.015
127 | ACCTAAGT | 0.0966 ± 0.0054
128 | GAGTGAGA | 0.334 ± 0.017
129 | CCCCAGAC | -0.109 ± 0.082
130 | CCCACAGG | 0.0869 ± 0.067
131 | GCACCTCC | 0.4324 ± 0.002
132 | CGAGGTTA | 0.0486 ± 0.017
133 | AGGTGCGG | 0.434 ± 0.011
134 | AAGTGTAG | 0.147 ± 0.012
135 | GCTCAATA | -0.0299 ± 0.077
136 | TATGACAA | 0.0436 ± 0.061
137 | AACAGCCT | 0.145 ± 0.021
138 | ATCACCAA | 0.17 ± 0.016
139 | ACACCTGG | 0.466 ± 0.0053
140 | CTTGACAC | 0.43 ± 0.023
141 | GACAGGCA | -0.0532 ± 0.041
142 | GTCGCCAA | 0.288 ± 0.038
143 | GATATCCC | -0.147 ± 0.05
144 | GCGTGCGA | 0.285 ± 0.02
145 | CCTAAGAC | -0.178 ± 0.094
146 | GCGTGAGA | 0.368 ± 0.021
147 | AGGGGGGC | -0.222 ± 0.034
148 | AAAGTGGC | 0.234 ± 0.005
149 | GCGCGCGA | 0.2759 ± 0.00057
150 | CAGCACCA | 0.0936 ± 0.032

Row | Sequence | PBM E-score of 8-mer
151 | AGGTGTGG | 0.483 ± 0.0024
152 | GTCGCCAC | 0.326 ± 0.0074
153 | TGTGCAAA | 0.197 ± 0.043
154 | ATGACAAA | -0.0227 ± 0.073
155 | AACACGTT | 0.386 ± 0.014
156 | ACTGGCAC | 0.264 ± 0.015
157 | AGGTTGTG | 0.16 ± 0.052
158 | GCTCTAGA | -0.268 ± 0.07
159 | TACTTAGA | 0.0947 ± 0.0054
160 | ATCGACAG | 0.236 ± 0.032
161 | ACTATGCT | 0.00416 ± 0.025
162 | TAAGGTGA | 0.3578 ± 0.00067
163 | CGGGTGTA | 0.0538 ± 0.035
164 | GGCGATAA | 0.276 ± 0.048
165 | AAAGTGCG | 0.315 ± 0.013
166 | CACACACC | 0.428 ± 0.021
167 | AAGAACCC | -0.192 ± 0.042
168 | ATATACGA | -0.298 ± 0.059
169 | AAGGTGGT | 0.3415 ± 0.002
170 | AAGTGACG | 0.4043 ± 0.003
171 | ACACATAG | 0.268 ± 0.022
172 | ATTCACGA | 0.29 ± 0.0094

Source: the supplement of paper PMC4166925
